SARS PLP yeast = qHTS of Yeast-based Assay for SARS-CoV PLP | hit rate 0.19% among 330,000 | S. cerevisiae expressing SARS-CoV PLpro, growth rescue | Potency, µM (series often up to 32.9 µM), usual class: activators; calls by dose curve; also: nearly all actives have a fitted effect of over 55% in size
AMA1-RON2 inh = qHTS for Inhibitors of AMA1-RON; Towards Development of Antimalarial Drug Lead: Primary Screen; Plasmodium falciparum AMA1 (3D7) - RON2 peptide interaction; AlphaScreen AMA1-biotinylated RON2 peptide binding; Potency, µM (doses to about 58.2 µM), actives largely listed as inhibitors; hit rate 0.2% among 360,000; AID 720542, 2013; also: nearly all actives have a fitted effect of over 45% in size
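AMA1 (3D7) with his tag at 25 nM final met compounds first, then biotinylated RON2 peptide at 25 nM; detection used donor plus acceptor beads, 10 µg/mL apiece, read by AlphaScreen after 30 min at room temperature.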
Tb PYK inh = qHTS of Trypanosoma Brucei Inhibitors; Potency, µM (doses to about 76.8 µM), hits mostly inhibitors; TbPYK enzyme, Kinase-Glo Plus ATP luminescence, 45 min; pyruvate kinase (Trypanosoma brucei), Q57TT1; hit rate 0.12% among 410,000; also: nearly all actives have a fitted effect of over 50% in size
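Quantitative HTS: titrated library compounds versus trypanosomal pyruvate kinase in TEA buffer (pH 7.2) containing KCl, MgCl2, BSA and Tween-20. Reactions were initiated with ADP, 130 uM final. Kinase-Glo Plus luminescence was read after 45 min at RT.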
RE007 growth inh = qHTS Assay for Inhibitors of the HIV-1 protein Vpr | S. pombe RE007 Vpr strain, BacTiter-Glo ATP luminescence, 24 h | Potency, µM (doses to about 92.2 µM), actives largely listed as inhibitors | hit rate 0.21% among 360,000; active = well fitted falling curve with a large enough effect; inconclusive = small, poorly fitted or top-dose-only effect; inactive = no such curve, though single readings can be large or run the other way; also: nearly all actives have a fitted effect of over 50% in size
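Fission yeast strain RE007, carrying one chromosomally integrated HIV-1 vpr copy, was seeded at OD 0.01 in PMG+AL medium with 23 nL pinned compound. After 24 h at 30 °C and 99% humidity, viability was read by BacTiter-Glo luminescence.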
LmPK inhibitor = qHTS Assay for Inhibitors of Leishmania Mexicana Pyruvate Kinase (LmPK); purified LmPK, Kinase-Glo ATP luminescence, 1 h; Potency, µM (series often up to 57.5 µM), actives largely listed as inhibitors; hit rate 0.37% among 290,000; AID 1721, 2009
Target sequence (Q27686 whole entry, looked up): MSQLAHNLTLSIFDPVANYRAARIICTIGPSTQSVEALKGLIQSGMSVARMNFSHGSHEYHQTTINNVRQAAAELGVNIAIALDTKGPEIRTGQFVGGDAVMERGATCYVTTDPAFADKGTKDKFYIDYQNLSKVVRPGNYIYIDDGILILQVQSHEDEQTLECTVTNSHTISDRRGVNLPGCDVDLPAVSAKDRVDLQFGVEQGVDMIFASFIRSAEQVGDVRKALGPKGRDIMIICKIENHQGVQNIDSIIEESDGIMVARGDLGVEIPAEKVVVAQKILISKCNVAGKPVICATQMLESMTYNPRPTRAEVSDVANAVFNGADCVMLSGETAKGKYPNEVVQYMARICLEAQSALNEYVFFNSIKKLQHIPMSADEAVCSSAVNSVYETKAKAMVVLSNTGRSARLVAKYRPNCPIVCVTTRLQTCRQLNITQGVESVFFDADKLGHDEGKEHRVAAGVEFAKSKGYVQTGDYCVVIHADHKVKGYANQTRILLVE
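Kinase-Glo luminescence read after 1 h RT reaction of 0.1 nM LmPK with 0.5 mM PEP and 0.1 mM ADP. Activity scaled between uninhibited and enzyme-free controls.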
Hits are given with their value; n = inactive; u = inconclusive; x = no result given; [ ] = dose if it differs, or a comment. Only some compounds are listed: those with a hit (about 0.81% of all), similar ones and a draw of the others. Unless noted, calls follow the shape of the dose curve; as a rule, active = well fitted curve in the direction sought with a large enough effect; inconclusive = small, poorly fitted or top-dose-only effect, or another doubt; inactive = no such curve, though single readings can be large; an effect the other way counts as inactive or inconclusive.

SMILES	SARS PLP yeast	AMA1-RON2 inh	Tb PYK inh	RE007 growth inh	LmPK inhibitor
O=C1C=CC(=Nc2ccc3c(c2)C(=O)c2ccccc2-3)O1	x	n	n	u	x
O=C(CSc1cccc[n+]1[O-])c1ccccc1Br	n	n	n	22.4µM	n
CCc1ccc(-c2nc(CN3CCCC(C(=O)N4CCN(c5cc(Cl)ccc5C)CC4)C3)c(C)o2)cc1 (configuration not stated)	x	x	n	x	x
CN(C)c1ccc(Cc2cc3c(O)ccc(O)c3cc(Cc3ccc(N(C)C)cc3)c2=O)cc1	x	11µM	u	n	x
Cc1c([N+](=O)[O-])c(C(=O)Nc2ccc3c(c2)OCCO3)nn1C	n	n	u	n	14µM
Cc1occc1C(=O)N/N=C/c1ccccc1[N+](=O)[O-]	n	n	n	n	14.1µM
Nc1ccc2oc(-c3cc(Br)ccc3Cl)nc2c1	n	n	n	n	n
COc1ccc(/C=C/C(=O)c2c(O)cc(C)oc2=O)c(OC)c1	n	n	n	n	14µM
COCCNC(=O)C1CCCN(C(=O)COCc2ccccc2)CC1 (configuration not stated)	x	n	n	n	x
CCOC(=O)NNc1ccc2nonc2c1[N+](=O)[O-]	n	u	n	25µM	n
COc1ccc(C(=O)NC(C)C2CC3CCC2C3)cc1 (configuration not stated)	n	n	n	n	n
Cc1ccc(NC(=O)Nc2ccc3c(c2)OCO3)nc1	n	n	n	n	n
NC(=O)/C=C\C(=O)Nc1cccc(C(F)(F)F)c1	n	n	n	18µM	n
COc1ccc(Nc2cc(C)c3cc(NC(=O)c4cc(OC)cc(OC)c4)ccc3n2)cc1	x	x	n	x	x
COc1ccc(CN(C)C(=O)c2cccc(Oc3ccccc3)c2)c(OC)c1OC	n	n	n	n	n
CN1CCCC1=Nc1ccccc1	x	n	n	n	x
C/C1=C2/[N-]C(C(CC(N)=O)[C@@]2(C)CCC(=O)NCC(C)OP(=O)([O-])O[C@H]2[C@@H](O)[C@@H](n3cnc4cc(C)c(C)cc43)O[C@@H]2CO)[C@]2(C)N=C(/C(C)=C3N=C(/C=C4N=C1C(CCC(N)=O)C\4(C)C)[C@@H](CCC(N)=O)[C@]\3(C)CC(N)=O)[C@@H](CCC(N)=O)[C@]2(C)CC(N)=O.CC(=O)O.[Co] (some centres not stated)	x	x	n	x	x
CCc1ccc(NC(=O)c2noc3c2CCC3)cc1	n	n	n	u	14.1µM
CC1(C)OC(=O)C(=NNc2ccccc2[N+](=O)[O-])C(=O)O1	n	n	n	35µM	n
CC[C@@H](C)C(N)C(=O)O (some centres not stated)	x	x	n	x	x
CCCN1CCN(CC2=C(C(=O)OCC)C(c3ccc(Cl)cc3)NC(=O)N2)CC1 (configuration not stated)	x	x	n	x	x
CCn1c2c(c(=O)n3ncc(C(=O)N4CCN(c5ccc(Cl)cc5)CC4)c13)CN(Cc1ccc(OC)cc1)CC2	x	x	n	x	x
COc1ccc(N2CCN(CC(O)COC(c3ccc(F)cc3)c3ccc(F)cc3)CC2)cc1 (configuration not stated)	n	28µM	n	n	n
CN(C)c1ccc(C(CNS(=O)(=O)c2ccc(F)cc2)c2c[nH]c3ccccc23)cc1 (configuration not stated)	n	u	n	n	n
O=C(NCCCn1ccnc1)Nc1cccc(Cl)c1	n	25µM	n	n	n
SMILES	SARS PLP yeast	AMA1-RON2 inh	Tb PYK inh	RE007 growth inh	LmPK inhibitor
Cc1ccc(S(=O)(=O)Nc2ccc(O)c3ccccc23)c(C)c1	n	n	n	n	8.9µM
CCOC(=O)c1[nH]c(=S)n(Cc2ccccc2)c1C(=O)OCC	x	n	u	n	x
C=CCOC(=O)c1cc(-c2ccc(/C=C3\C(=O)NC(=O)C(C#N)=C3C)o2)ccc1Cl	n	n	n	40µM	n
Cc1[nH]c2ccccc2c1C(=O)COC(=O)c1ccc([N+](=O)[O-])s1	n	n	n	63µM	n
CCCC(=O)NC(c1ccc(Cl)cc1Cl)c1ccc2cccnc2c1O (configuration not stated)	u	n	n	n	n
CN(CC(=O)NC1(C)CCS(=O)(=O)C1)S(=O)(=O)c1ccc(Cl)cc1 (configuration not stated)	n	n	n	n	x
CC(NC(=O)c1noc2c1CCCC2)c1ccccc1 (configuration not stated)	n	n	n	35.5µM	n
O=C(NCCCn1ccnc1)c1cccc(Cl)c1	n	n	n	n	n
Cc1ccc(C)n1-c1ccc(N(C)C)cc1	n	28µM	n	n	n
CCOC(=O)C1=C(C)N(c2ccc(OC)cc2)C(=O)/C1=C\c1ccc(O)c(OCC)c1	n	n	n	n	31.6µM
COc1cc(/C=N/NC(=O)c2cccnc2)ccc1OC(=O)c1ccc([N+](=O)[O-])cc1	n	n	n	n	n
O=C(CN1CCN(c2ccc(O)cc2)CC1)Nc1ccccc1C(=O)NCCc1ccccc1	n	n	28µM	n	x
Cc1cccc(N2C(=O)C=CC2=O)c1	x	n	u	8.9µM	x
O=C1c2ccccc2NC(c2ccccc2O)N1O (configuration not stated)	n	n	n	n	n
CCOC(=O)c1cc2c(=Cc3ccc(N(C)C)cc3)c3ccccc3n2[n+]1C	x	20µM	n	u	x
Cc1ccsc1C(=O)Nc1ccc2c(c1)OCCO2	n	n	u	n	16µM
O=C(Nc1ccc2c(c1)OCO2)c1ccc(Br)o1	n	n	n	n	22µM
CCCc1c(O)nc(SC2CC(=O)N(c3ccc(C)c(Cl)c3)C2=O)[nH]c1=O (configuration not stated)	x	n	n	u	x
O=C1C[C@@H]2c3c(cccc3CN1Cc1ccccc1Br)C[C@@H](O)[C@H]2O	x	n	n	n	x
CSc1nc(N(CCO)CCO)c2sc3nc(-c4ccco4)c4c(c3c2n1)CCC4	n	11µM	n	n	n
CCN(CC)Cc1cc(Nc2c3ccccc3nc3c4ccccc4n(C)c23)cc(CN(CC)CC)c1O	x	11µM	u	n	x
COc1ccc(N2C(=O)CC(N3CCCCC3)C2=O)cc1 (configuration not stated)	n	n	n	18µM	n
O=C(NCc1ccccc1)c1noc2c1CCCC2	n	n	n	15.8µM	n
CCCCN(C(=O)CSc1nnc(-c2ccccc2)o1)c1c(N)n(CCC)c(=O)[nH]c1=O	n	n	n	n	x
Cc1ccc(C(=O)c2c(C)oc3c2C(=O)C(=O)c2ccccc2-3)cc1	n	n	n	25µM	n
O=C(N/N=C/c1ccc(O)cc1)c1cccc(C(F)(F)F)c1	u	n	n	n	n
CCC(=O)NC(C)c1cc(Cl)c2cccnc2c1O (configuration not stated)	n	x	n	x	x

Compound activity: PubChem BioAssay, National Center for Advancing Translational Sciences (NCATS)
